# Assay outcomes: PubChem BioAssay, SRMLSC
# A selection: hits, their analogues and other compounds. The true share with any hit is near 6.3%.
# Spn MK inh: S. pneumoniae mevalonate kinase inhibition; actives 0.48% (n = 65,000); AID 555; inhibition, % at 10 µM; purified MK, PK/LDH-coupled NADH absorbance 340 nm;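 active = ranked among the strongest by inhibition in the single 10 µM screen, a fixed top-ranked set picked for dose follow-up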
# Abs 340nm: absorbance at 340 nm | compound absorbance at 340 nm, fold over control | fold change at 10 µM | 65,000 tested, under 10 active;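 active = at 10 µM dose, initial 340 nm absorbance at least 2 fold that of control wells; inactive = change under 2 fold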;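 also: initial absorbance extrapolated from kinetic A340 decline of NADH oxidation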
# Spn DPM-DC inh: inhibitors of Streptococcus pneumoniae diphosphomevalonate decarboxylase; calls only at 10 µM; AID 556; actives 0.49% (n = 65,000); purified DPM-DC, PK/LDH coupled NADH fluorescence;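 active = the 320 compounds with the highest percent inhibition in the single-dose primary screen, excluding strongly autofluorescent ones, cut at about 32% in these data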;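 also: kinetic rate of NADH fluorescence loss reporting ADP formed by the decarboxylase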
# Spn PMK inh: inhibitors of Streptococcus pneumoniae phosphomevalonate kinase. inhibition, % at 10 µM. purified PMK, PK/LDH-coupled NADH absorbance 340 nm. actives 0.49% (n = 65,000);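 active = top-ranked compounds by inhibition in the single 10 µM screen, taking a fixed number of the strongest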;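 also: 0% = full reaction with DMSO carrier and 100% = background rate without enzyme reaction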
# Fluor 339 460: intrinsic fluorescence of library compounds, ex339/em460 – biochemical, MLSMR library, data from DPM-DC assay, artefact control, profiling panel; compound autofluorescence, ex339/em460 nm, NADH buffer; stronger effect = higher value; 1 = no-compound wells, NADH background; fluorescence fold increase at 10 µM; actives 5.5% (n = 65,000);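 active = at 10 µM, mean starting fluorescence two-fold or more over control wells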;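 also: signal is the first read of a kinetic run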
# NADH coupling: inhibitors of enzymes used to reach an NAD/NADH endpoint; actives 0.02% (n = 65,000); AID 774; IC50, µM (doses to about 10 µM), inactives show top-dose inhibition; coupled PK/LDH NADH assays, four targets;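 active = single-dose screening hits from any of four coupled enzyme assays that gave an IC50 when retested across doses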;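 also: the DPM-DC format reads NADH fluorescence rather than 340 nm absorbance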
# * hit, by the source's call; i = inactive; · = no result shown; + = active, no number.
SMILES,Spn MK inh,Abs 340nm,Spn DPM-DC inh,Spn PMK inh,Fluor 339 460,NADH coupling
Cc1ccc(S(=O)(=O)c2c(N)n(NC(=O)c3ccco3)c3nc4ccccc4nc23)cc1,19,1,·,16,3.8*,18%
O=C1c2ccccc2C(=O)N1CCc1nc2ccccc2c(=O)n1CCCn1ccnc1,11,1,i,17,1.1,9%
O=C(c1ccccc1)N(CCN1CCOCC1)C1(C(=O)Nc2ccccc2)CCCCC1,5,0.99,i,1,1,2%
CCN1CCN(C(c2cc3cc4c(cc3[nH]c2=O)OCO4)c2nnnn2C(C)(C)CC)CC1 (configuration not stated),10,1.1,·,6,4*,8%
COc1ccc(-c2c(C)oc3c(CN4CCCCC4C)c(O)ccc3c2=O)cc1OC (configuration not stated),2,1.1,·,7,2.2*,5%
CCOC(=O)C1CCN(C(=O)c2oc3ccc(S(=O)(=O)N4CC(C)CC(C)C4)cc3c2C)CC1 (configuration not stated),1,1.1,i,0,1.1,0%
CCC(C)NC(=O)CSC1=Nc2ccccc2C2=NC(CC(=O)NCc3ccc(F)cc3)C(=O)N12 (configuration not stated),17,1,i,8,2.8*,8%
Cn1c(OCc2ccc3c(c2)OCO3)nc2c1c(=O)n(Cc1cccc(Cl)c1)c(=O)n2C,·,1,i,10,1.1,5%
Cc1cc(C(=O)CSc2nnc(-c3ccco3)o2)c(C)n1CC1COc2ccccc2O1 (configuration not stated),0,0.98,i,9,1,2%
O=C(Cc1ccccc1)Nc1ccc2oc(-c3cccnc3)nc2c1,2,1.1,·,0,2.3*,1%
CCn1nc(-c2ccccc2)c2nc3ccccc3nc21,5,1.1,i,13,2.4*,12%
O=C(CSc1nc2ccccc2c(=O)n1Cc1ccco1)c1ccccc1,6,0.98,i,10,1.1,5%
Cc1ccc(S(=O)(=O)c2nc(N3CCOCC3)sc2Cl)cc1,11,1,i,0,1.3,4%
CC1CCc2c(sc(NC(=O)c3noc4c3CCCC4)c2C(N)=O)C1 (configuration not stated),6,1.1,·,0,4.8*,3%
C=COC(=O)CSc1nc(-c2cccs2)ccc1C#N,8,1.1,i,0,2.1*,3%
Cc1cc(-c2ccccc2)nc(N2CCC(C(=O)NC(C)C)CC2)n1,0,0.95,+,14,3.3*,30%
CCOC(=O)c1c(C)oc(/N=C/c2ccccc2O)c1C#N,2,1.1,i,3,1.1,2%
O=C(c1cc2nc(-c3ccco3)cc(C(F)(F)F)n2n1)N1CCc2ccccc2C1,10,1.1,·,30*,2.2*,20%
COc1ccccc1-c1nc(C#N)c(N2CCN(c3cccc(Cl)c3)CC2)o1,17,0.91,·,18,3.5*,18%
Cc1c(O)c(CN2CCCC2)cc2c1oc(=O)c1ccccc12,2,1.1,i,3,1.2,2%
CCOc1ccc2[nH]c(=O)c(CN(CC3CCCN3CC)C(=O)NCc3ccccc3)cc2c1 (configuration not stated),0,1,·,19,3.4*,10%
O=C1N=C(c2ccccc2)C(c2ccccc2)N1 (configuration not stated),9,1.1,·,0,2.2*,5%
CN=C(NC#N)SCC(=O)c1ccc(Cl)cc1Cl,11,1,i,4,1,5%
O=C(NCc1cccs1)c1cnn2cccnc12,4,1.1,i,0,2.1*,6%
CC(C)n1c(-c2ccc(N(C)C)cc2)nc2ccccc21,9,1,·,9,3.8*,9%
SMILES,Spn MK inh,Abs 340nm,Spn DPM-DC inh,Spn PMK inh,Fluor 339 460,NADH coupling
O=C(NC1CCCCC1)C1CCCN(c2nnnn2-c2ccccc2)C1 (configuration not stated),3,0.99,i,10,1,4%
c1csc(-c2ccc3ccccc3n2)c1,7,1.1,i,13,2.6*,13%
COCCNC(=O)c1c(N)n(CCC2=CCCCC2)c2nc3ccccc3nc12,16,1,·,3,2.5*,2%
Cc1ccc(-n2c(C)cc(C)c(C#N)c2=O)cc1Cl,6,1.1,i,7,1.3,5%
CCOc1ccc(-c2nnc(NC(=O)c3ccc(OCC(C)C)c(OC)c3)o2)cc1,0,1,·,14,4.9*,7%
Cc1ccc2c(c1)c1c(n2CC(O)Cn2c(C)nc3ccccc32)/C(=N\O)CCC1 (configuration not stated),5,0.99,i,7,1.1,4%
